Measured values: PubChem BioAssay (NCI)
Compounds without any hit were thinned out: in the full panel of roughly 83,000, 20% have a hit.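 Note: values are percent growth. 100 is the growth of untreated cells, values between 100 and 0 indicate rising inhibition; between -100 and 0 indicates cell death.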 Active and inactive are the calls of the source. Rule for the calls: active = growth percent below 10; inactive = the rest.

How the values were obtained:
Test in all cases: NCI-60 one-dose screen, 48 h (100 = growth as untreated, 0 = no growth, -100 = all killed)
Conditions in all cases: 10 µM
[1] = test system: HCT-15 colon
[2] = test system: HT29 colon
[3] = test system: SNB-75 CNS
[4] = test system: SNB-19 CNS
[5] = test system: U251 CNS
[6] = test system: PC-3 prostate
[7] = test system: SK-MEL-5 melanoma
[8] = test system: LOX IMVI melanoma
[9] = test system: SK-MEL-28 melanoma
[10] = test system: UACC-62 melanoma

Measured: growth

O=C(NO)c1ccc(Cn2ccc3c(Nc4ccccc4)ncnc32)cc1
active: [1] -55.5% | [2] 8.25% | [4] -30.4% | [5] -38.9% | [7] -67.2% | [8] -91.9% | [9] 5.83%
inactive: [3] 44.3% | [6] 15%

Cc1ccc(CNC(=O)Cc2ccc3c(c2)CN(C2CCC(=O)NC2=O)C3=O)cc1 (stereo not given)
active: [1] -20.1% | [3] -16.8% | [4] 4% | [7] -70.5%
inactive: [2] 24.6% | [5] 55.5% | [6] 10.4% | [9] 22%

CC(=O)c1cc(C(=O)c2ccc3c(c2)NC(=O)CO3)n2ccc3ccccc3c12
inactive: [1] 71.1% | [2] 56.5% | [3] 114% | [4] 69.6% | [5] 26.5% | [6] 80.3% | [7] 57.6% | [8] 56.5% | [9] 88.4%

Cc1ccc(/C(CSc2nnc(-c3c[nH]c4ccccc34)n2-c2ccccc2)=N/O)cc1
active: [1] -62.4% | [2] 6.35% | [3] -44.2% | [4] -18.5% | [6] -46.5% | [8] -88.2%
inactive: [5] 10.4% | [7] 34.1% | [9] 62.5%

CCOC(=O)C1=C(N)N(c2ccc(C)cc2)C2=C(C(=O)CC(C)(C)C2)C1c1ccccc1OC (stereo not given)
inactive: [1] 98.4% | [2] 116% | [3] 105% | [4] 93.1% | [5] 104% | [6] 93.5% | [7] 100% | [8] 104% | [9] 104%

CN(C)CCNC(=O)OCCCCOc1cc(O)c2c(=O)cc(-c3ccccc3)oc2c1
active: [1] -51.8% | [2] -54.4% | [4] -32.7% | [5] -64.1% | [7] -100% | [8] -100% | [9] -91.5%
inactive: [3] 103% | [6] 10.3%

CC[C@]12C=CCN3CC[C@@]4(c5cc(C#CCNc6ccc(C)c(Nc7nccc(-c8cccnc8)n7)c6)c(OC)cc5N(C)[C@H]4[C@@](O)(C(=O)OC)[C@@H]1OC(C)=O)C32 (stereo not given in full)
inactive: [1] 25.9% | [2] 25.8% | [3] 77.7% | [4] 48.1% | [5] 40.8% | [6] 37.5% | [7] 32.1% | [8] 38.6% | [9] 37.5%

Cc1ccc2nc(-c3ccc(-c4nnc(SCC(=O)Nc5ccc(Br)cc5)o4)cc3)[nH]c2c1
inactive: [1] 42% | [2] 77.5% | [3] 83.8% | [4] 70.3% | [5] 11.5% | [6] 56.8% | [7] 85.5% | [9] 92.4%
active: [8] -12.7%

O=C(CS(=O)(=O)c1oc(-c2ccc(Cl)cc2)nc1S(=O)(=O)c1ccccc1)N1CCCC1
active: [1] -89.3% | [2] -40.6% | [8] -100% | [9] -100%
inactive: [3] 55.7% | [4] 80.9% | [5] 37.5% | [6] 78.8% | [7] 84.2%

CCOC(=O)C(Cc1ccccc1)N1C(=O)/C(=C/N2N=C(c3ccc(OC)cc3)CC2c2ccc3ccccc3c2)SC1=S (stereo not given)
active: [1] -67.4% | [2] -2.97% | [5] -26.8% | [7] -98.2% | [8] -100% | [9] 9.31%
inactive: [3] 40.6% | [4] 14.9% | [6] 18.9%

N#Cc1c(NC(=O)c2cccc(C(F)(F)F)c2)sc2c1CCC(O)=C2
inactive: [1] 20.6% | [2] 80.4% | [3] 46.7% | [4] 42.4% | [5] 39.7% | [6] 39% | [8] 33.9% | [9] 33.9%
active: [7] -38.3%

CC1(C)CC[C@]2(C(=O)O)CC[C@]3(C)C(=CC[C@@H]4[C@@]5(C)C/C(=C/c6ccncc6)[C@H](O)C(C)(C)[C@@H]5CC[C@]43C)[C@@H]2C1
inactive: [1] 15.7% | [2] 35.3% | [3] 35.5% | [4] 41.8% | [5] 28.9% | [6] 28.2% | [10] 52.6% | [9] 46.3%
active: [7] -23.2%

O=C(CSc1nnc(-c2ccc3nc(-c4ccccc4)[nH]c3c2)o1)Nc1ccc(Br)cc1
active: [8] -4.8%
inactive: [1] 38.1% | [2] 64.9% | [3] 99.1% | [4] 49.7% | [5] 11.5% | [6] 61.4% | [10] 59.8% | [9] 76.9%

COc1ccc(NC(=O)Cn2c(/C=C/c3ccc(N(C)C)cc3)nc3ccccc3c2=O)cc1
inactive: [1] 57% | [2] 44.7% | [3] 84.1% | [4] 70.7% | [5] 23% | [6] 64.5% | [10] 40.9% | [8] 13.8% | [9] 45.6%

Cc1ccc(C(=O)NCCCNc2nc(Nc3ccc(N4CCN(C)CC4)cc3)nc3ccsc23)cc1
active: [1] 2.1% | [2] 8.64% | [8] -22.6% | [9] -70.3%
inactive: [3] 71.9% | [4] 71.6% | [5] 18.5% | [6] 37.9% | [10] 24.1%

COc1cc(NC(=O)CSc2nnc(-c3ccc4nc(-c5ccc(Cl)cc5)[nH]c4c3)o2)cc(OC)c1OC
inactive: [1] 43.3% | [2] 61.7% | [3] 93.7% | [4] 86% | [5] 77% | [6] 46.9% | [10] 37.8% | [8] 51.9% | [9] 70.5%

CN1CCc2c(sc3ncnc(N/N=C/c4ccc5ccccc5c4)c23)C1
inactive: [2] 20.4% | [3] 76.4% | [4] 74.2% | [6] 102% | [10] 79.1% | [9] 100%
active: [1] 2.05% | [5] -4.86% | [8] 9.53%

CCC(C)S(=O)(=O)c1oc(-c2ccc(C)cc2)nc1S(=O)(=O)c1ccccc1 (stereo not given)
active: [1] -72.2% | [2] -71.5% | [3] 3.57% | [4] 0.128% | [5] -95.9% | [6] -60.5% | [10] -94.2% | [8] -94% | [9] -99.8%

CC(C)NC(=O)c1cc(-c2ccc(NC(=O)Nc3ccc(N4CCN(C)CC4)c(C(F)(F)F)c3)cc2)nc2cccnc12
active: [1] -89.6% | [2] -86.6% | [3] -96.2% | [4] -93.2% | [5] -86.2% | [6] -72.9% | [10] -97.1% | [8] -99.2% | [9] -99.3%

O=C1Nc2ccc(Cl)cc2/C1=C/c1cccc(OCc2ccccc2)c1
inactive: [1] 22.3% | [2] 30.7% | [3] 73.9% | [4] 44.2% | [6] 29.3% | [10] 26.3% | [9] 46.9%
active: [5] 3.61% | [8] 1.77%

C=C1CCC2C3(C)COC(c4ccccc4F)OC3CCC2(C)C1C/C=C1/C(=O)OCC1O (stereo not given)
active: [1] -20% | [2] -14.6% | [3] -58.3% | [4] -93.4% | [5] -95.4% | [6] -17.5% | [10] -7.01% | [9] -66.1%

CCCCOc1ccc(Nc2nc3ccccc3nc2Nc2ccc(OCCCC)cc2)cc1
inactive: [1] 64.4% | [2] 73.7% | [3] 89.5% | [4] 84.1% | [5] 67.3% | [6] 59.7% | [10] 90.6% | [8] 102% | [9] 109%

Nc1cc(-c2cccc(C(=O)NCc3ccc4c(c3)OCO4)c2)ccn1
inactive: [1] 95.8% | [2] 111% | [3] 86% | [4] 95.2% | [5] 92.2% | [6] 103% | [10] 93.4% | [8] 89.5% | [9] 103%

CN1CCN(Cc2ccc(NC(=O)c3cncc(C#Cc4cnc5ccc(N[C@H]6CCOC6)nn45)c3)cc2C(F)(F)F)CC1
active: [1] -84.3% | [2] -33.2% | [3] -98% | [4] -98.8% | [5] -79.7% | [6] -20.7% | [10] -93.3% | [8] -99.1% | [9] -92.8%

C[C@H]1[C@H](C)CC[C@]2(COC(=O)CCC(=O)NCC#CCN3CCNCC3)CC[C@]3(C)C(=CC[C@@H]4[C@@]5(C)CCCNC(C)(C)[C@@H]5CC[C@]43C)[C@H]12
inactive: [1] 16.1% | [3] 82.2% | [4] 60% | [5] 14.7% | [6] 17.8% | [10] 46.7%
active: [2] -21% | [8] 1.63% | [9] -26.5%

O=[N+]([O-])c1ccc(-c2nc(-c3ccccc3)c(-c3ccccc3)n2-c2ccc(S(=O)(=O)Nc3ncccn3)cc2)cc1
inactive: [1] 23.8% | [2] 41.4% | [3] 44.1% | [4] 27.3% | [5] 35.8% | [6] 29.7% | [10] 42% | [8] 28% | [9] 36.2%

CCOP(=O)(OCC)O[C@H]1CCC(=O)[C@@H]2[C@H]1[C@H]1C[C@@H]3[C@@]4(C)CCCC(C)(C(=O)OC)[C@@H]4CC[C@@]23C=C1C(C)C (stereo not given in full)
inactive: [1] 49.8% | [2] 42.5% | [3] 100% | [4] 68.1% | [5] 42.1% | [6] 23.5% | [10] 46.1% | [8] 62.4% | [9] 72.7%

Cc1cccc2cc(-c3cc(-c4ccccc4)nc(=O)[nH]3)c(Cl)nc12
inactive: [1] 64.1% | [2] 107% | [3] 89.1% | [4] 68% | [5] 62.6% | [6] 77.6% | [10] 80.1% | [8] 54.1% | [9] 103%
